Measles inh: inhibitors of measles virus growth in infected cells. infected Vero cells, GFP fluorescence, 64 h; stronger effect = lower value. z-score (concentration not given with the values). AID 745. actives 0.1% (n = 33,000); in the data active = z-score below about -3
The depositor's hits bear a star. Shown is part of a subset that was picked to be rich in hits.

SMILES | Measles inh
CC(C)(CNC(=O)C1c2ccccc2Oc2ccccc21)CNC(=O)C1c2ccccc2Oc2ccccc21 | 1.04
CCOc1ccc(C(=O)Oc2cccc3cccnc23)cc1Br | -3.48*
NC(=O)c1cc(-c2ccsc2)no1 | -1.38
CC(C)c1ccc(NC(=O)c2cc(-c3cccs3)nc3ccccc23)cc1 | -0.09
O=[N+]([O-])c1ccc(N2CCNCC2)cc1N1CCc2ccccc2C1 | -0.93
CC(C)CCNC(=O)CSc1nc2ccsc2c(=O)n1Cc1ccc2c(c1)OCO2 | -0.28
CNC(=O)c1cc2c(=O)n3ccccc3nc2n(CC2CCCO2)c1=N (stereo not drawn) | 0.19
CC1=C(C(=O)OC(C)C)C(c2ccc(C)cc2)N2C(=O)C(C)SC2=N1 (stereo not drawn) | -1.75
CCN(Cc1ccccc1)S(=O)(=O)c1ccc(F)c(C(=O)Nc2ccc(F)cc2)c1 | 1.05
O=C(Nc1ccc2c(c1)OCCO2)c1cc2c(=O)[nH]c3ccccc3c2s1 | -0.68
COCCCNC(=O)c1ccc2c(=O)n(CCOC)c(=O)[nH]c2c1 | 0.63
COc1ccc(C(=O)Oc2cccc3cccnc23)cc1OC | -0.37
CC(=O)Nc1cc(C(=O)NCCN2CCc3ccccc3C2)ccc1Sc1ccc(Cl)cc1 | 0.44
COc1ccc(C(=O)Nc2ccc(NC(=O)C(=O)O)cc2)cc1OC | -0.51
COc1ccc(Br)cc1CN1C(=O)c2ccccc2C1C(=O)NC1CCC(C)CC1 (stereo not drawn) | -1.02
COc1ccc(Nc2ncnc3c2cnn3-c2ccccc2)c(OC)c1 | -3.32*
CC1(C)C(=O)N(Cc2ccccc2)c2ccccc2N1C(=O)c1ccc(Br)cc1 | -4*
Cc1ccc(C(=O)CC2(O)C(=O)N(Cc3ccccc3)c3ccccc32)cc1 (stereo not drawn) | -0.1
COc1ccc(OC(=O)c2ccc(N3C(=O)C4C5CCC(C5)C4C3=O)cc2)cc1 (stereo not drawn) | 0.48
O=C(Nc1cccc(-c2nc3ccccc3s2)c1)c1ccc(Br)o1 | -4.16*
COc1ccc(CNC(=O)c2ccc3c(=O)n(-c4cc(OC)ccc4OC)c(=S)[nH]c3c2)cc1 | 0.3
CN1C(=O)COc2ccccc21 | 0.39
Cc1cccc(C(=O)Nc2sc3c(c2C(=O)Nc2ccccc2Cl)CCCC3)c1 | -4.4*
Cc1ccc(CNC(=O)CSc2nc3ccsc3c(=O)n2Cc2ccccc2F)cc1 | -3.87*
Cc1cccc(C(=O)Nc2sc3c(c2C(=O)NCc2ccco2)CCCC3)c1 | -0.65
SMILES | Measles inh
CC1=C(C(=O)OCCOc2ccccc2)C(c2cccnc2)C2=C(CC(C)(C)CC2=O)N1 (stereo not drawn) | 2.79
COC(=O)c1sc(=S)n(-c2c(C)cccc2C)c1N | 1.21
O=C(Nc1cccc(-c2nc3cc(Cl)ccc3o2)c1)c1ccc(Br)o1 | -0.44
Cc1ccc(Cn2c(SCC(=O)c3ccc(F)cc3)nc3ccsc3c2=O)cc1 | -0.75
CC1(C)C(=O)N(Cc2ccc([N+](=O)[O-])cc2)c2ccccc2N1C(=O)c1ccc(Br)cc1 | -0.47
COc1ccccc1NC(=O)c1scc2c1CCCC2 | -0.52
Cc1cccc(C(=O)Nc2sc3c(c2C(=O)Nc2ccccc2Cl)CCC3)c1 | 0.38
NS(=O)(=O)c1ccccc1NC(=O)c1c(O)c2cccc3c2n(c1=O)CC3 | 0.16
O=C(OCc1ccccc1)c1cccc(N2C(=O)C3C4CCC(C4)C3C2=O)c1 (stereo not drawn) | 0.3
COc1ccc(Oc2nc3c(c(=O)n(C)c(=O)n3C)n2Cc2ccccc2Br)cc1 | -0.16
CCCn1cnc2sc(C(=O)Nc3ccc([N+](=O)[O-])cc3)c(C)c2c1=O | 0.06
CC(=O)Oc1cccc2cccnc12 | -0.4
COc1cc(C(=O)N2CCc3ccccc32)c([N+](=O)[O-])cc1OC | 0.48
CCN(CCNS(=O)(=O)c1cc(Br)cc2c1N(C(C)=O)CC2)c1ccccc1 | 0.44
CC(C)OC(=O)c1c(NC(=O)c2ccc(Cl)c([N+](=O)[O-])c2)sc2c1CCCC2 | -3.83*
COc1cc(C(=O)NCc2ccccn2)c([N+](=O)[O-])cc1OC | -0.19
Cc1cccc(Oc2ccc(N3C(=O)C4C5C=CC(C6CC56)C4C3=O)cc2)c1 (stereo not drawn) | 0.28
Cc1cc(C(=O)Nc2sc3c(c2C(=O)OC(C)C)CCCC3)ccc1[N+](=O)[O-] | 1.56
O=C(Nc1cccnc1)c1cc(-c2cccs2)nc2ccccc12 | 0.73
CCN(CC)C(=O)c1ccc2c(=O)n(-c3cc(OC)ccc3OC)c(=S)[nH]c2c1 | -5.5*
CCN(Cc1ccccc1)S(=O)(=O)c1cc(Br)cc2c1N(C(C)=O)CC2 | -5.58*
CCOc1ccc(NC(=O)c2c(NCc3ccncc3)sc3c2CCCCC3)cc1 | 0.47
CCOC(=O)c1ccccc1NC(=O)CN(c1cccc(C)c1C)S(C)(=O)=O | -0.87
COc1ccc(OC)c(-n2c(=S)[nH]c3cc(C(=O)Nc4ccc5c(c4)CCC5)ccc3c2=O)c1 | 1.92
Cc1c(Cl)cccc1Nc1ccc(C(=O)O)cc1[N+](=O)[O-] | -0.11
SMILES | Measles inh
O=C(NC1CCCCCCC1)C1c2ccccc2C(=O)N1CCCN1CCCCC1 (stereo not drawn) | -0.55
COCCn1c(=O)[nH]c2cc(C(=O)NCCN3CCN(c4ccccc4)CC3)ccc2c1=O | -3.61*
COCCn1c(=O)[nH]c2cc(C(=O)NC3CCN(Cc4ccccc4)CC3)ccc2c1=O | -1.39
CC1=C(C(=O)OC2CCCCCC2)C(c2ccc3c(c2)OCO3)NC(=O)N1C (stereo not drawn) | -1.27
CCCCN(CCCC)S(=O)(=O)c1cc(Br)cc2c1N(C(C)=O)CC2 | -0.06
COC(=O)c1c(NC(=O)c2ccc(C)c([N+](=O)[O-])c2)sc2c1CCC2 | 1.57
CCc1ccccc1Nc1ncnc2c1cnn2-c1ccc(OC)cc1 | -0.22
O=C(Cc1ccccc1)Oc1ccc(N2C(=O)C3C4CCC(C4)C3C2=O)cc1 (stereo not drawn) | -6.38*
Cc1cccc(NC(=O)C2c3ccccc3C(=O)N(C)C2c2cccs2)n1 (stereo not drawn) | 1.04
O=C1C2C(c3ccccc3F)NN(C(=O)c3cccc(Br)c3)C2C(=O)N1c1ccccc1Cl (stereo not drawn) | -0.85
CSc1nc2c(c(=O)n1CC1CCCC1)C1(CCCC1)Cc1ccccc1-2 | -1.38
CCOC(=O)c1ccc(NC2=CC(=NS(=O)(=O)c3ccc(OC)cc3)c3ccccc3C2=O)cc1 | -0.74
CCCOC(=O)c1ccc(NC(=O)c2ccc(Cl)c([N+](=O)[O-])c2)cc1 | -0.7
O=C(NC1CCCCCC1)c1c[nH]c2ccc(S(=O)(=O)N3CCc4ccccc43)cc2c1=O | -3.19*
Cc1ccc(Cc2cnc(NC(=O)COc3cccc(C(F)(F)F)c3)s2)cc1 | -0.57
CC1CCC(NC(=O)C2c3ccccc3C(=O)N2CCCN2CCOCC2)CC1 (stereo not drawn) | -4.9*
O=C(Nc1cccc(-c2nc3ccccc3s2)c1)c1cccs1 | -0.07
Cc1ccc(Cl)cc1NC(=O)c1cc(-c2cccs2)nc2ccccc12 | -3.01*
CCN(c1ccccc1)S(=O)(=O)c1ccc2[nH]cc(C(=O)NC3CCCCC3)c(=O)c2c1 | -2.07
Cc1ccc2c(c1)c(=O)c1ccccc1n2CC(=O)N1CCC(C)CC1 | 0.11
Cc1cc(C)cc(Nc2ncnc3c2cnn3-c2ccccc2)c1 | -0.32
COc1ccc(-c2cn(-c3ccc(OC)cc3)c(SCC(=O)Nc3ccc(Cl)cc3)n2)cc1 | -0.2
COc1cc(C(=O)c2ccccc2)c([N+](=O)[O-])cc1OC | -3.04*
CCc1ccccc1NS(=O)(=O)c1ccc2[nH]cc(C(=O)NC3CCCC3)c(=O)c2c1 | -0.66

High-throughput results deposited in PubChem by Emory University Molecular Libraries Screening Center.
